More than one record can exist for a structure, and the calls need not agree. Calls of active or inactive are those of the source. How the source made its calls: active means hit-call score of the fitted dose curve at least 0.9, where 1 is the maximum; inactive means score below 0.9.

Read-out in assay [1]: Interleukin-1 alpha (IL1a), IL1A (gene 3552)
As to the kind of experiment: BSK_KF3CT_IL1a: BioMAP Diversity Plus: KF3CT Assay for Interleukin-1 alpha (IL1a) Biomarker Activity (AID 2283070). The settings on record: primary human keratinocytes with fibroblasts; actives raise or lower the signal. An outline of the steps: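 Primary skin co-culture (keratinocytes, foreskin fibroblasts), 24 h exposure; ELISA for IL-1a; bidirectional curve fit vs DMSO.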

Read-out in assay [2]: TIMP metallopeptidase inhibitor 2 (TIMP2), TIMP2 (gene 7077)
As to the kind of experiment: BSK_KF3CT_TIMP2: BioMAP Diversity Plus: KF3CT Assay for TIMP metallopeptidase inhibitor 2 (TIMP2) Biomarker Activity (AID 2283071). The settings on record: primary human keratinocytes with fibroblasts; actives raise or lower the signal. An outline of the steps: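 ELISA readout of TIMP-2 in keratinocyte plus foreskin fibroblast co-cultures (human skin primary cells), 24 h post-dose. Gain or loss of signal fitted relative to DMSO.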

Read-out in assay [3]: C-C motif chemokine 2 (Homo sapiens) (UniProt P13500)
Put plainly: BSK_KF3CT_MCP1: BioMAP Diversity Plus: KF3CT Assay for Monocyte Chemoattractant Protein 1 (MCP1/CCL2) Biomarker Activity (AID 2283073). The conditions noted are these: primary human keratinocytes with fibroblasts; actives raise or lower the signal. The procedure, abridged:
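ELISA readout of MCP-1 after 24 h chemical dosing of a human skin primary co-culture of keratinocytes and foreskin fibroblasts. Activity was fitted in both directions against DMSO.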

Read-out in assay [4]: Matrix Metallopeptidase 9 (MMP9), MMP9 (gene 4318)
As to the kind of experiment: BSK_KF3CT_MMP9: BioMAP Diversity Plus: KF3CT Assay for Matrix Metallopeptidase 9 (MMP9) Biomarker Activity (AID 2283074).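 On AC50: MMP9 protein level quantified by ELISA in the co-culture.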 The settings on record: primary human keratinocytes with fibroblasts; actives raise or lower the signal. An outline of the steps: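 ELISA read-out of MMP-9 at 24 h post-dosing in a co-culture of human skin keratinocytes and foreskin fibroblasts. Gain or loss of signal was fitted in both directions against DMSO.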

Read-out in assay [5]: urokinase plasminogen activator (uPA), PLAU (gene 5328)
As to the kind of experiment: BSK_KF3CT_uPA: BioMAP Diversity Plus: KF3CT Assay for urokinase plasminogen activator (uPA) Biomarker Activity (AID 2283075). The conditions noted are these: primary human keratinocytes with fibroblasts; actives raise or lower the signal. An outline of the steps: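 Skin co-culture (keratinocytes + foreskin fibroblasts), human primary; 24 h post-dose; uPA by ELISA; gain/loss fit vs DMSO baseline.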

Read-out in assay [6]: CD40, CD40 (gene 958)
Put plainly: BSK_LPS_CD40: BioMAP Diversity Plus: LPS Assay for CD40 Biomarker Activity (AID 2283076). The settings on record: primary human HUVEC with PBMC; actives raise or lower the signal. The procedure, abridged:
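Cells were dosed, incubated 24 h, then assayed for CD40 by ELISA. Gain or loss of signal was analysed relative to DMSO controls. The culture paired human umbilical vein endothelium with peripheral blood mononuclear cells.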

Read-out in assay [7]: Interleukin-8 (IL8), CXCL8 (gene 3576)
Put plainly: BSK_LPS_IL8: BioMAP Diversity Plus: LPS Assay for Interleukin-8 (IL8) Biomarker Activity (AID 2283078). The settings on record: primary human HUVEC with PBMC; actives raise or lower the signal. An outline of the steps:
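Readout is IL-8 by ELISA, taken 24 h after compounds were added to LPS-stimulated endothelial/PBMC co-cultures. Both increases and decreases relative to DMSO control were scored through bidirectional fitting.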

Assay [8] is described as follows: BSK_LPS_SRB: Viability Assessment in the BioMAP Diversity Plus: LPS Assay (AID 2283079).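 Further: total protein by sulforhodamine B absorbance as a cytotoxicity measure; measured one day after compound addition.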 The settings on record: primary human HUVEC with PBMC. The procedure, abridged: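 Readout is SRB absorbance at 560 nm (0.1% stain, TCA-fixed parallel cultures) as a total-protein cytotoxicity measure. Cells: primary human umbilical vein endothelium plus peripheral blood mononuclear cells, 24 h after chemical exposure; DMSO served as baseline.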

Read-out in assay [9]: Interleukin-1 alpha (IL1a), IL1A (gene 3552)
As to the kind of experiment: BSK_LPS_IL1a: BioMAP Diversity Plus: LPS Assay for Interleukin-1 alpha (IL1a) Biomarker Activity (AID 2283080). The conditions noted are these: primary human HUVEC with PBMC; actives raise or lower the signal. An outline of the steps:
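ELISA read-out of IL-1 alpha from a human primary vascular co-culture (endothelium plus PBMC) under LPS, sampled 24 hours post-dosing. Activity was fitted in both directions relative to DMSO controls.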

Read-out in assay [10]: Monocyte Chemoattractant Protein-1 (MCP1), CCL2 (gene 6347)
Put plainly: BSK_LPS_MCP1: BioMAP Diversity Plus: LPS Assay for Monocyte Chemoattractant Protein-1 (MCP1) Biomarker Activity (AID 2283081).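 On AC50: secreted MCP-1 protein quantified by ELISA in culture supernatant.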 The conditions noted are these: primary human HUVEC with PBMC; actives raise or lower the signal. The procedure, abridged: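 Human endothelial–PBMC co-cultures were dosed with chemical, then LPS-driven MCP-1 levels were quantified by ELISA at 24 h. Activity in either direction was fitted versus DMSO negative control.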

The nature of assay [11]: BSK_LPS_PGE2: BioMAP Diversity Plus: LPS Assay for Prostaglandin E2 (PGE2) Biomarker Activity (AID 2283082).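 On AC50: secreted prostaglandin E2 measured by ELISA in LPS-stimulated co-culture.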 The conditions noted are these: primary human HUVEC with PBMC; actives raise or lower the signal. The procedure, abridged:
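ELISA read-out of PGE2 from human umbilical vein endothelial cells co-cultured with peripheral blood mononuclear cells under LPS, 24 h post-dose. Gain or loss of signal scored relative to DMSO baseline.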

Read-out in assay [12]: Macrophage colony-stimulating factor (MCSF), CSF1 (gene 1435)
As to the kind of experiment: BSK_LPS_MCSF: BioMAP Diversity Plus: LPS Assay for Macrophage colony-stimulating factor (MCSF) Biomarker Activity (AID 2283083). The conditions noted are these: primary human HUVEC with PBMC; actives raise or lower the signal. The procedure, abridged: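 ELISA readout of M-CSF after 24 h compound exposure in a human endothelial/PBMC co-culture. Activity, in either direction, is fitted relative to DMSO vehicle.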

Read-out in assay [13]: Tissue Factor, F3 (gene 2152)
As to the kind of experiment: BSK_LPS_TissueFactor: BioMAP Diversity Plus: LPS Assay for Tissue Factor Biomarker Activity (AID 2283084). The settings on record: primary human HUVEC with PBMC; actives raise or lower the signal. An outline of the steps: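 ELISA signal for cell-surface Tissue Factor (CD142) was read 24 h after compound dosing of an LPS-stimulated human endothelial–PBMC primary co-culture. Gain or loss of signal was scored relative to DMSO.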

Read-out in assay [14]: Tumor necrosis factor (Homo sapiens) (UniProt P01375)
Put plainly: BSK_LPS_TNFa: BioMAP Diversity Plus: LPS Assay for Tumour Necrosis Factor alpha (TNFa) Biomarker Activity (AID 2283085). The conditions noted are these: primary human HUVEC with PBMC; actives raise or lower the signal. The procedure, abridged: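 HUVEC/PBMC co-culture, LPS-stimulated; 24 h post-dose; TNFa by ELISA; gain or loss of signal fitted bidirectionally vs DMSO baseline.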

Read-out in assay [15]: Vascular cell adhesion molecule 1 (VCAM1), VCAM1 (gene 7412)
As to the kind of experiment: BSK_LPS_VCAM1: BioMAP Diversity Plus: LPS Assay for Vascular cell adhesion molecule 1 (VCAM1) Biomarker Activity (AID 2283086). The conditions noted are these: primary human HUVEC with PBMC; actives raise or lower the signal. The procedure, abridged:
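ELISA read-out of VCAM-1 at 24 h post-dosing in an LPS-driven HUVEC/PBMC primary human co-culture; gain or loss of signal fitted bidirectionally against DMSO baseline. Cytotoxicity tracked in parallel cultures by SRB total-protein staining.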

Read-out in assay [16]: CD38, CD38 (gene 952)
As to the kind of experiment: BSK_SAg_CD38: BioMAP Diversity Plus: SAg Assay for CD38 Biomarker Activity (AID 2283087). The conditions noted are these: primary human HUVEC with PBMC; actives raise or lower the signal. An outline of the steps: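 Measures CD38 on a human endothelial/PBMC co-culture driven by SEB and TSST-1, 24 h after compound exposure, using ELISA with fluorescence detection; DMSO defines baseline for bidirectional curve fitting.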

Read-out in assay [17]: CD40, CD40 (gene 958)
As to the kind of experiment: BSK_SAg_CD40: BioMAP Diversity Plus: SAg Assay for CD40 Biomarker Activity (AID 2283088). The settings on record: primary human HUVEC with PBMC; actives raise or lower the signal. The procedure, abridged:
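Compounds were dosed onto a human primary endothelial–PBMC co-culture, and after 24 h CD40 was quantified by ELISA using a fluorescence signal. Activity in either direction was fitted relative to DMSO.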

Read-out in assay [18]: CD69, CD69 (gene 969)
As to the kind of experiment: BSK_SAg_CD69: BioMAP Diversity Plus: SAg Assay for CD69 Biomarker Activity (AID 2283089).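 On AC50: cell surface CD69 protein quantified by ELISA with fluorescence detection.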 The settings on record: primary human HUVEC with PBMC; actives raise or lower the signal. The procedure, abridged:
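Values derive from bidirectional fitting relative to DMSO vehicle. Cells: umbilical vein endothelium plus peripheral blood mononuclear cells, treated 24 h before fluorescent ELISA for CD69.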

Read-out in assay [19]: Transforming growth factor beta 1 (TGFb1), TGFB1 (gene 7040)
Put plainly: BSK_KF3CT_TGFb1: BioMAP Diversity Plus: KF3CT Assay for Transforming growth factor beta 1 (TGFb1) Biomarker Activity (AID 2283072). The conditions noted are these: primary human keratinocytes with fibroblasts; actives raise or lower the signal. The procedure, abridged:
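Read-out: ELISA for TGF-b1 in keratinocyte/foreskin fibroblast human skin co-culture, 24 h after dosing; bidirectional curve fit vs DMSO baseline; gain or loss of signal scored.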

Tumor necrosis factor (Homo sapiens), sequence (P01375 whole entry, looked up): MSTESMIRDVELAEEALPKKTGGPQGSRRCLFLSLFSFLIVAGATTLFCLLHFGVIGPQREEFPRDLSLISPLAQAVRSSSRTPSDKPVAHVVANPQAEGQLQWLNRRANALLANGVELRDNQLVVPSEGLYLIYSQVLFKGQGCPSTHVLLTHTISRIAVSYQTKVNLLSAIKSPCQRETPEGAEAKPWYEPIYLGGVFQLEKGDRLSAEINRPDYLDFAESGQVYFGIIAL

Consider `FC(F)(F)C(F)(C(F)(F)F)C(F)(F)C(F)(F)CC1CO1` (centres undefined), for which the result in assay [1], in [2], in [3], in [4], in assay [5] and in [6] was inactive. For the same compound, the outcome in assay [7], in assay [8], in assay [9], in assay [10], in assay [11] and in [12] was inactive. Further, the result in assay [13], in [14], in [15], in [16], in assay [17] and in [18] was inactive.

As to `Nc1ccc([N+](=O)[O-])cc1Cl`, the result in assay [1], in assay [2], in [19], in assay [3], in assay [4] and in assay [5] was inactive. The outcome in assay [6], in assay [7], in [8], in assay [9], in assay [10] and in assay [11] was inactive. For the same compound, the outcome in [13], in assay [15], in assay [16], in assay [17] and in [18] was inactive.

Turning to `O=[N+]([O-])c1ccccc1`, the outcome in assay [1], in assay [2], in assay [19], in [4], in assay [5] and in [6] was inactive. Moreover, the outcome in assay [7], in assay [8], in [9], in [10], in assay [11] and in [13] was inactive. Further, the outcome in assay [15], in [16], in assay [17] and in assay [18] was inactive.

For orientation: AC50 means the midpoint of the concentration-response curve, whichever way the signal moves. For `CCCCCCCc1ccc(O)cc1`, the AC50 in assay [1] is 30.4 µM (active); in [2] it was 32.2 µM (active); in assay [19] it was 31.7 µM (active); in assay [3] it was 29.6 µM (active); in assay [4] it was 30.5 µM (active); in assay [6], 30.9 µM (active). Besides, the AC50 in assay [7] is 35.1 µM (active); in assay [8], 37.2 µM (active); in assay [9] it was 31.2 µM (active); in [10], 36.5 µM (active); in assay [11], 2.95 µM (active); in assay [13], 38.1 µM (active). The AC50 was 30.8 µM (active) in assay [14]; 36.2 µM (active) in [15]; 35.7 µM (active) in [16]; 35.6 µM (active) in assay [17]; 39.2 µM (active) in assay [18].

Turning to `COC(=O)C(F)(F)C(F)(F)OC(F)(C(F)(F)F)C(F)(F)OC(F)=C(F)F` (centres undefined), the result in [1], in [2], in assay [3], in assay [4], in assay [5] and in assay [6] was inactive. The outcome in assay [7], in assay [8], in [9], in [10], in assay [11] and in assay [13] was inactive. Besides, the outcome in assay [14], in assay [15], in [16], in [17] and in [18] was inactive. For the same compound, the AC50 in [16] is 0.864 µM (active).

Turning to `OCC1CO1` (centres undefined), the result in assay [1], in [2], in assay [19], in assay [3], in assay [4] and in [5] was inactive. In addition, the outcome in assay [6], in [7], in assay [8], in assay [9], in [10] and in assay [11] was inactive. The result in [13], in assay [14], in assay [15], in assay [16], in [17] and in assay [18] was inactive.

The record behind these values is PubChem BioAssay (EPA / NIEHS).
